Test results: the supplement of paper PMC10105736
Values without a mark were called inactive.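 How the source made its calls: active = MAPPIT score above the 99th percentile of random reference set scores in the same batch; inactive = at or below it.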

How the values were obtained:
Assay in all cases: MAPPIT interaction score (arbitrary units); higher = stronger binary interaction signal, active = hit call of the paper
CG13510 = settings: MAPPIT configuration: N-N; pair source set: Lit-BS-16
CG13901 = settings: MAPPIT configuration: N-N; pair source set: Finley_Y2H
CG5862 = settings: MAPPIT configuration: N-N; pair source set: Curagen_high_conf
RpLP1 = settings: MAPPIT configuration: N-N; pair source set: Curagen_low_conf
CG13494 = settings: MAPPIT configuration: N-C; pair source set: screen_3
CG13843 = settings: MAPPIT configuration: N-C; pair source set: screen_3
Os-C = settings: MAPPIT configuration: N-N; pair source set: RRS
CG13840 = settings: MAPPIT configuration: N-N; pair source set: Curagen_low_conf
CG5674 = settings: MAPPIT configuration: N-N; pair source set: screen_2
Klp98A = settings: MAPPIT configuration: N-N; pair source set: screen_1
Rpn13 = settings: MAPPIT configuration: N-N; pair source set: screen_2
CG13560 = settings: MAPPIT configuration: N-N; pair source set: Finley_Y2H
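Further: HEK293T cells with Epo stimulation, STAT-responsive firefly luciferase reporter, fold induction versus unstimulated cells divided by the larger fold induction of two negative controls lacking either bait or prey.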

B1: Grip75 (protein)
chain: MIHDLLLACRSHNPEQLGIKAFNETTVIDQFIHPCEREIFMDIIKIIKVYQEVEQFTHSSGRKSDTHGELPDSLHGYYLLNLAKGIEMALEEYYAEIGRLEKYCLGNERNSLSYVYNALYAKFPLLVFMRNLITEIHVLNLRGCVLLHNLHQQCEHGDIQLEKAIKIIMKPVKNAFFSSLAHWLLFGVIDDVHSEFFIKFTPTDAVDGSSFSKSATCSLLSAEKNPEDYIWQYEVNMSQLPGFFSIVLAEKVLFVGQTVLVFKMGRNVKVKNKTDPLAAKLAELDSDDIYQLWSGRESEFFKMVVDLSNEDTINVFRLEKVIIDIKNYVSARLSEIAVNEVDLERQMGLIKDFFLLGRGEFYLEFCSQMVGTMETYREERFKNVTRSFELAATVTGITDDLDKFSLICQRSTSEPDDTSDFNFLQGLSLKYEYEWPLNLLFSPTTIERYNNIFRFLLIIRTYQYEIQRVWAKQTWRAKSAKDVPPNNKIITLRNYLMFFLNNMQYYIQVDVLESQFGILMNVIKSRSDFEVIQRAHTVFLANVLSHCFLLNESETQLNVTGSQNRNPIYGTLLKLFGICEKFAHMTQTKDPSDDLEDEVDQLNESFGVQIASLIQLLVDVKSASCLGPLSQLLLRLDFNCWFSASHNTSA
MAPPIT interaction score (CG13510): 0.427

B2: Ufl1 (protein)
chain: MGSDWDEIKRLAADFQKAQLTSTLQKLSERNCVEIVTLLLEKQMLEVVFTNDGKEYITPDHLEREIQDELYVNGGRANLVEVSKTLNVDLSRIELLAERISAENQSVHLVLGQLIDEDYISHIAQEINEKLVQRGEVSISELASQFDLPSDFLQHDVVEKHLGKIIKGRQDASNPRVFFTQAYIQRCKAKIRGALAAITRPINVAVILQKIGVQEKIFYSLLDEIAPAGQVTSKQANSQYVPHIYAKTQADWVNSFYKQNSFLEYDAIQKLGISDAKSYIRKQFPNEEFLYLKRVALGARLVELTVVTALNECSATKQYLDLTTILPSNLSEEDIEEVFSTIMAQKHSNPSNFVYLDGIVFSQPYLAQLVQPCQALAESQAKAAIDGGVYQQYIVEKTLAQKGNVSTQELEDEGKVDKRDERRKKASSGKAGGGAQGRETKTKSTKKHQRGKAAAQFDSDDEDDAQQGSRGGGGASKKAVKPLELVKTADIVKLITASLEEEGLEHLSKSIASLYTNQFNQTALARAQELFEATPQTNRRQTHAAIQDRINTLLIDIRLYEKGLKLFPQDTQTQLVKYLLKSLGNEICNELSLYVASECNLTVKNTNLNVDQRNKLAQECEAQYRAALLEQNKALNKSIDDFELATETVLKTCSMIIKKVDKKKDRLLIADHKKKLQKQLLECNEPALLLHLAALILFTTITGSILHASGKFVSAILQHIRGSLNEDQNALLLRYHDLVLQVLQAIPDSNESKLANEHLQTMQNQVVELAQNFSRASISKAD
MAPPIT interaction score (CG13901): 1.55 | MAPPIT interaction score (CG5862): -0.395 | MAPPIT interaction score (RpLP1): -0.273

B3: CG5021 (protein)
chain: MASATVRNVPLLDDDTIPFGEEDEMRDPSRAGQKYTHPYVTFFHLFFRGAAILIYMFCGWFSDSFITSFVFVVLFLSADFWTVKNISGRLLVGLRWWNYVDDDGVSHWVFESKNSESYQSRVNKNEQRIFWLGLILCPVFWGLFFLFALFGLKFKWLLLVMIAIALNAANLYGYVKCNYGANKDLNSAATDFVKTQFFKNAVDIMTRPSGAPPPTNVRPTGVV
MAPPIT interaction score (CG13494): 0.956

B4: Dpit47 (protein)
chain: MKQMAAQKAWTDEERLELAAQLDAELDAFIDGLEKKRYEEGWPEDRWQEEMDKHPFFMKRAPQPGDDVHPMFEGLQKLKYDPEENTRDELALNYKEDGNFYMKHKKFRMAIYSFTEGIKTKTDNPDVLAVLYNNRSAAHFFIKNYRSSLSDAQRALFYKPDYTKARWRSAQCAYELERFDLCTQMCEELLEVDVDNEVAIALLHKNKMKKLEIERNQRKEAAEAKRRLTRFHRLRDAIEQRAIKFDDQKVGKKDVLSEELLYPKFLPLEDHPVHLDEDGSTLIWPAAFSYPEFLYSDFYQQLPETTTMRDCLATLLTEKLPYDKAHNYRLGNVHVYYENRKVGCVHKVDEEKQLAEIIAEKGFFVSGGALLFYVVHKDSRVEQEFINERRRPMVYS
MAPPIT interaction score (CG13843): 3.75 (active) | MAPPIT interaction score (Os-C): 1.52

B5: sina (protein)
chain: MSNKINPKRREPTAAAAGAGATGVATNTSTSTGSSSAGNTSSANTSSSSSSSLSSAGGGDAGMSADLTSLFECPVCFDYVLPPILQCSSGHLVCVSCRSKLTCCPTCRGPLANIRNLAMEKVASNVKFPCKHSGYGCTASLVYTEKTEHEETCECRPYLCPCPGASCKWQGPLDLVMQHLMMSHKSITTLQGEDIVFLATDINLPGAVDWVMMQSCFGHHFMLVLEKQEKYDGHQQFFAIVQLIGSRKEAENFVYRLELNGNRRRLTWEAMPRSIHEGVASAIHNSDCLVFDTSIAQLFADNGNLGINVTISLV
MAPPIT interaction score (CG13840): -0.135 | MAPPIT interaction score (CG5674): -0.0161 | MAPPIT interaction score (Klp98A): 0.0642 | MAPPIT interaction score (Rpn13): 0.72

B6: Treh (protein)
chain: MFKLPTISLLLVSWSCLVALSQAKTYSLPDLTTDYNNAIPVDEEEAQDPFASCKIYCEGNLLHTIQTAVPKLFADSKTFVDMKLNNSPDKTLEDFNAMMEAKNQTPSSEDLKQFVDKYFSAPGTELEKWTPTDWKENPSFLDLISDPDLKQWGVELNSIWKDLGRKMKDEVSKNPEYYSIIPVPNPVIVPGGRFIEFYYWDSYWIIRGLLYSQMFDTARGMIENFFSIVNRFGFIPNGGRVYYHGRSQPPLLTGMVKSYVDFTNDDKFAIDALDTLEHEFEFFVNNHNVTVKNHSLCVYRDSSSGPRPESYREDVETGEEFPTDEAKELHYSELKAGAESGMDFSSRWFISPTGTNDGNRSALSTTSIVPVDLNAYLYWNAKLIAEFHSKAGNTKKVTEYETKAEKLLLGIQEVLWNEEAGVWLDYDMINQKPRDYYTPTNLSPLWVKAFNISESEKISASVMAYIERNKLDSFPGGVPNTLSYTGEQWDAPNVWAPMQYILVEGLNNLNTPEAKNMSLKWATRWVKTNFAAFSKDRHMYEKYNADEFGVGGGGGEYEVQTGFGWSNGVIIEWLSKHGRDISIGSGCGCLAGEKRQ
MAPPIT interaction score (CG13560): -0.19
